Results taken from PubChem BioAssay (NCATS).
Results filed as inconclusive are left out. The source made the active and inactive calls. Unless noted, calls come from the whole dose curve; as a rule, active = well fitted curve in the direction sought with a large enough effect; inconclusive = small, poorly fitted or top-dose-only effect, or another doubt; inactive = no such curve, though single readings can be large; an effect the other way counts as inactive or inconclusive.

Columns and labels:
[1] = P-glycoprotein substrates identified in KB-8-5-11 adenocarcinoma cell line, qHTS therapeutic library screen (AID 1346987); details: KB-8-5-11 (P-gp overexpressing) viability, CellTiter-Glo, 72 h; series mostly up to 44.5 µM; note: nearly all actives have a fitted effect of over 65% in size; note: potency is the fitted concentration of half-maximal effect
Method in brief: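 Compounds are pinned in dose-response onto KB-8-5-11 cells (500 cells/well, colchicine-free medium) and left 72 h at 37 degree C. CellTiter-Glo luminescence then yields AC50 values.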

[2] = target: Furin (Homo sapiens) (UniProt P09958); test: Furin counterscreen qHTS for Zika virus inhibitors (AID 1347149); details: furin enzymatic counterscreen, fluorogenic substrate; series mostly up to 114 µM; note: nearly all actives have a fitted effect of over 70% in size; note: potency is the fitted concentration of half-maximal effect
Method in brief: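 Counterscreen measures cleavage of 2 microM BOC-RVRR-AMC, below its ~15 microM Km, by 5 nM full-length human furin at pH 7.0 after a 15-min compound preincubation. Inhibition derives from the 15-min fluorescence increase at 37C.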

[3] = system: Zika virus NS2B-NS3 protease (linked construct); test: Confirmatory screen NINDS AMC qHTS for Zika virus inhibitors (AID 1347152); details: Purified linked NS2B-NS3, AMC substrate fluorescence; series mostly up to 36.9 µM; note: nearly all actives have a fitted effect of over 70% in size; note: potency is the fitted concentration of half-maximal effect
Method in brief: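 Enzyme (1 nM, linked construct) was preincubated with compound for 15 minutes at room temperature in 10 mM Tris-HCl pH 8.0 with 0.01% Tween 20. Bz-Nle-Lys-Arg-Arg-AMC was then added to 10 microM, and AMC fluorescence was recorded immediately and after 15 minutes.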

[4] = system: Zika virus NS2B-NS3 protease (unlinked complex); test: Confirmatory screen GU AMC qHTS for Zika virus inhibitors (AID 1347153); details: Recombinant NS2B-NS3 protease, AMC substrate fluorescence; note: potency is the fitted concentration of half-maximal effect; nearly all actives have a fitted effect of over 70% in size
Method in brief: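 Unlinked enzyme 25 nM, Tris pH 8.0/0.01% Tween 20; cpd 15 min RT, dark; + AMC substrate 10 µM (Km 18.3 µM); 340/450 nm read at t0 and 15 min; % inhibition → 4-param fit.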

[5] = target: Atrial natriuretic peptide receptor 1 (Homo sapiens) (UniProt P16066); test: Natriuretic polypeptide receptor (hNpr1) antagonism - Pilot screen (AID 1347049; calls by dose curve;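 note: HEK293 cells with hNpr1 and GloSensor cGMP luciferase stimulated by 0.1 nM hNppA; agonist-evoked cGMP luminescence read 20 min after hNppA addition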); details: hNpr1 cells, antagonist mode cGMP read-out; series mostly up to 57.5 µM
Method in brief: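 Cells expressing receptor plus cGMP biosensor are seeded and incubated overnight at 37C, then loaded with GloSensor reagent (2% final) at room temperature for 2 h. Library compounds go on for 30 min. A pre-read precedes agonist (hNppA, 0.1 nM final) and a 20-min readout.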

[6] = target: Atrial natriuretic peptide receptor 2 (Homo sapiens) (UniProt P20594); test: Natriuretic polypeptide receptor (hNpr2) antagonism - Pilot subtype selectivity assay (AID 1347050; calls by dose curve; note: potency is the fitted concentration of half-maximal effect); details: NPR2-expressing cells, cGMP antagonist-mode read-out; series mostly up to 38.3 µM
Method in brief: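 Read-out: GloSensor luminescence (CCD imager), baseline vs post-stimulation. HEK293 cells expressing hNpr2; compounds pre-incubated 30-50 min at ambient temperature; hNppC 1 nM final, 20 min.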

[7] = target: T1, Tyrosine-protein phosphatase non-receptor type substrate 1 (Homo sapiens) + Leukocyte surface antigen CD47 (Homo sapiens) (UniProt P78324+Q08722); test: CD47-SIRPalpha protein protein interaction - LANCE assay qHTS validation (AID 1347057; active = well fitted curve in the direction sought with a large enough effect in the signal ratio, with a control signal flat, not every such curve was filed as active; the % refers to the signal ratio); details: Recombinant CD47-His / biotin-SIRPalpha, TR-FRET ratio; series mostly up to 38.3 µM
Method in brief: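 Inhibition of soluble CD47/SIRPalpha ectodomain association by titrated compounds, measured as 665/615 nm time-resolved FRET ratio after sequential 30 min room-temperature incubations.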

[8] = target: T1, Tyrosine-protein phosphatase non-receptor type substrate 1 (Homo sapiens) + Leukocyte surface antigen CD47 (Homo sapiens); test: CD47-SIRPalpha protein protein interaction - HTRF assay qHTS validation (AID 1347058; active = well fitted curve in the direction sought with a large enough effect in the signal ratio, not every such curve was filed as active; the % refers to the signal ratio); details: TR-FRET HTRF CD47-His / biotin-SIRPalpha binding, ratio 665/615; series mostly up to 38.3 µM
Method in brief: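 Soluble extracellular domains (6His-CD47, Avi-tag-biotinylated SIRPalpha) in PBS pH 7.4 with 0.05% IGEPAL CA-630. Compounds were preincubated 30 min at RT with CD47 and anti-His-Eu, then SIRPalpha and SAV-XL665 were added. TR-FRET 665/615 ratio.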

[9] = target: T1, Tyrosine-protein phosphatase non-receptor type substrate 1 (Homo sapiens) + Leukocyte surface antigen CD47 (Homo sapiens); test: CD47-SIRPalpha protein protein interaction - Alpha assay qHTS validation (AID 1347059); details: AlphaScreen CD47-His/biotin-SIRPalpha binding, LOPAC; series mostly up to 38.3 µM;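 note: bead proximity luminescence from CD47 binding SIRPalpha after compound preincubation with SIRPalpha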
Method in brief: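 In PBS (pH 7.4) with 0.05% IGEPAL CA-630, compound is preincubated with biotin-Avi-SIRPalpha ectodomain before His-CD47 ectodomain and affinity beads are added. Light-protected room-temperature incubations; AlphaScreen readout.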

[10] = target: Parathyroid hormone/parathyroid hormone-related peptide receptor (Homo sapiens) (UniProt Q03431); test: qHTS for PTHR1 Agonists: Optimization Screen against the NCGC LOPAC library (AID 1347079); details: HEK293 GP2 PTHR1 GloSensor cAMP luminescence, 1 h; series mostly up to 57.1 µM;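 note: GloSensor cAMP luminescence in HEK-293 GP2 cells expressing human PTHR1 with IBMX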
Method in brief: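 HEK-293 GP2 cells, PTHR1 + GloSensor cAMP; 3000 cells/well, o/n. Luciferin + IBMX 0.5mM each (stock), 1 hr 37C. Cpd titration, 1 hr 37C. Lum after 15 min RT. Ctrl M-PTH(1-15) top 10uM.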

[11] = qHTS of pediatric cancer cell lines to identify multiple opportunities for drug repurposing: Primary screen for SJ-GBM2 cells (AID 1347091); details: SJ-GBM2 viability, CellTiter-Glo luminescence, 48 h; note: potency is the fitted concentration of half-maximal effect
Method in brief: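 Eight- or eleven-point concentration series, 48 h treatment at 37 degrees C in growth media; readout CellTiter-Glo luminescence. Potency and efficacy were taken from the concentration-response curves.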

[12] = qHTS of pediatric cancer cell lines to identify multiple opportunities for drug repurposing: Primary screen for Saos-2 cells (AID 1347097); details: Saos-2 viability, CellTiter-Glo ATP luminescence, 48 h; note: potency is the fitted concentration of half-maximal effect; nearly all actives have a fitted effect of over 40% in size
Method in brief: (§1)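 Plated cells (500-1,000 per well, growth media) were allowed to settle for 5 hours, treated with compound dilutions for 48 hours, then lysed with CellTiter-Glo for 15 min at room temperature before luminescence reading.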

[13] = qHTS of pediatric cancer cell lines to identify multiple opportunities for drug repurposing: Primary screen for SK-N-SH cells (AID 1347098); details: SK-N-SH viability, CellTiter-Glo luminescence, 48 h; note: potency is the fitted concentration of half-maximal effect; nearly all actives have a fitted effect of over 65% in size
Method in brief: (§2)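 Cells (500-1,000/well) rested 5 h, then received compounds for 48 h; metabolically active cells were measured by CellTiter-Glo luminescence. Final concentrations spanned up to 46 µM (MIPE, 11-point) or 0.59 nM-46 µM (NPC, 8-point) in primary screens, 11-point in follow-ups.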

[14] = qHTS of pediatric cancer cell lines to identify multiple opportunities for drug repurposing: Primary screen for BT-12 cells (AID 1347101); details: BT-12 viability, CellTiter-Glo luminescence, 48 h; note: potency is the fitted concentration of half-maximal effect; nearly all actives have a fitted effect of over 25% in size
Method in brief: as §2

[15] = qHTS of pediatric cancer cell lines to identify multiple opportunities for drug repurposing: Primary screen for Rh18 cells (AID 1347102); details: Rh18 rhabdomyosarcoma viability, CellTiter-Glo luminescence, 48 h; note: potency is the fitted concentration of half-maximal effect; nearly all actives have a fitted effect of over 65% in size
Method in brief: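 Cells (500-1,000/well) in growth media were settled 5 h at 37 degrees C, then given compounds for 48 h. Viability was read as CellTiter-Glo luminescence. Primary runs used MIPE at 11 points (0.78 nM-46 µM) and NPC at 8 points (0.59 nM-46 µM); follow-ups used 11 points.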

[16] = qHTS of pediatric cancer cell lines to identify multiple opportunities for drug repurposing: Primary screen for OHS-50 cells (AID 1347103); details: OHS-50 osteosarcoma viability, CellTiter-Glo luminescence, 48 h; note: potency is the fitted concentration of half-maximal effect; nearly all actives have a fitted effect of over 40% in size
Method in brief: as §2

[17] = system: Zika virus NS2B-NS3 protease (unlinked); test: Optimization of GU AMC qHTS for Zika virus inhibitors: Unlinked NS2B-NS3 protease assay (AID 1347151); details: recombinant ZIKV NS2B-NS3 protease, fluorogenic AMC substrate; series mostly up to 52.5 µM; note: nearly all actives have a fitted effect of over 80% in size
Method in brief: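 Unlinked protease (25 nM final); buffer 10 mM Tris-HCl pH 8.0 + 0.01% Tween 20; AMC substrate; 15 min RT, dark; Δfluorescence normalized to no-inhibitor/no-enzyme controls; 4-parameter Hill fit.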

[18] = qHTS of pediatric cancer cell lines to identify multiple opportunities for drug repurposing: Primary screen for RD cells (AID 1347104); details: RD rhabdomyosarcoma viability, CellTiter-Glo luminescence, 48 h; note: potency is the fitted concentration of half-maximal effect; nearly all actives have a fitted effect of over 55% in size
Method in brief: as §1

Furin (Homo sapiens), sequence (P09958 whole entry, looked up): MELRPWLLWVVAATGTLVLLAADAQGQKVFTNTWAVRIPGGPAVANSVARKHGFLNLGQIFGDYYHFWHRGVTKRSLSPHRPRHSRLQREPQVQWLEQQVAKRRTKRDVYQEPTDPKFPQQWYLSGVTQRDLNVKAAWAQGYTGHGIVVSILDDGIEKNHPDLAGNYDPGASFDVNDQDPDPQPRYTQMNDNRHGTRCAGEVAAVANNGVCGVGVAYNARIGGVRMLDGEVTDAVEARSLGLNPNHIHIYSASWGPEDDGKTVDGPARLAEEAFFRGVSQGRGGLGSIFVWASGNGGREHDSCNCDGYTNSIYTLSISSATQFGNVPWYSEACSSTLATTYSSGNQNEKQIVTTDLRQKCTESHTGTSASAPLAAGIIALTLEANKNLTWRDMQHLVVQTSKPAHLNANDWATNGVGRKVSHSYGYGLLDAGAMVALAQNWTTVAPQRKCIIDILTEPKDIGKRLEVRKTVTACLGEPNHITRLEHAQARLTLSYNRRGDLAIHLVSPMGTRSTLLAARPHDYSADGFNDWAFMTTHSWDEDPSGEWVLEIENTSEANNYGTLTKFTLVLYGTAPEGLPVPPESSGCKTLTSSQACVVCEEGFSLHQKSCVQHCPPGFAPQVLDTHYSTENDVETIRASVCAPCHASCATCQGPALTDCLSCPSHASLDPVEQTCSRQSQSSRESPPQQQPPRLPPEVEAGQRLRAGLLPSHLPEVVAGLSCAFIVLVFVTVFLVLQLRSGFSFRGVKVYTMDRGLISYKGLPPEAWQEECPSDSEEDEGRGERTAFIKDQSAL
T1 sequence (P78324 whole entry, looked up, the tested form may be a part): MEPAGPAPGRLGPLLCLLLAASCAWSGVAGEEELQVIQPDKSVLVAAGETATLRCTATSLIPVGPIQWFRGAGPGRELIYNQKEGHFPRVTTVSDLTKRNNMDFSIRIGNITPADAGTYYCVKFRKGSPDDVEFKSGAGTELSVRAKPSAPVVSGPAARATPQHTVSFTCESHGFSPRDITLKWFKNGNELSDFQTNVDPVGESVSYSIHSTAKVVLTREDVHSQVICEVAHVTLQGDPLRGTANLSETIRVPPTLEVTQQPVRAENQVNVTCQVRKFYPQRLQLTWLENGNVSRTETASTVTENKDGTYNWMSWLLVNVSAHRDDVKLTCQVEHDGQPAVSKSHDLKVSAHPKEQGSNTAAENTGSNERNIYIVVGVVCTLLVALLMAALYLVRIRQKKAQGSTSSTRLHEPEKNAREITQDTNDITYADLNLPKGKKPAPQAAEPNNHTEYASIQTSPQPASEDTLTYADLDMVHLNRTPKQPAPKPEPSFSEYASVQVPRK
T1 sequence (Q08722 whole entry, looked up, the tested form may be a part): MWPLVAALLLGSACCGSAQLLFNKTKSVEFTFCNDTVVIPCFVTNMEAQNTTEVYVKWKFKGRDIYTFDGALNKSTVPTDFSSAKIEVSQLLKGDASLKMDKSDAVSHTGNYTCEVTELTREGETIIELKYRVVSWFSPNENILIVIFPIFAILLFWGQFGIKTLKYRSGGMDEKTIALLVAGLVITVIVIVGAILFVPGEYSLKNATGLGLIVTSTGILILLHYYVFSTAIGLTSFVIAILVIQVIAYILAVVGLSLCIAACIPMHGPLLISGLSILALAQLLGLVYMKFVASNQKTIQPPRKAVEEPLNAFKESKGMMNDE
Atrial natriuretic peptide receptor 2 (Homo sapiens), sequence (P20594 whole entry, looked up): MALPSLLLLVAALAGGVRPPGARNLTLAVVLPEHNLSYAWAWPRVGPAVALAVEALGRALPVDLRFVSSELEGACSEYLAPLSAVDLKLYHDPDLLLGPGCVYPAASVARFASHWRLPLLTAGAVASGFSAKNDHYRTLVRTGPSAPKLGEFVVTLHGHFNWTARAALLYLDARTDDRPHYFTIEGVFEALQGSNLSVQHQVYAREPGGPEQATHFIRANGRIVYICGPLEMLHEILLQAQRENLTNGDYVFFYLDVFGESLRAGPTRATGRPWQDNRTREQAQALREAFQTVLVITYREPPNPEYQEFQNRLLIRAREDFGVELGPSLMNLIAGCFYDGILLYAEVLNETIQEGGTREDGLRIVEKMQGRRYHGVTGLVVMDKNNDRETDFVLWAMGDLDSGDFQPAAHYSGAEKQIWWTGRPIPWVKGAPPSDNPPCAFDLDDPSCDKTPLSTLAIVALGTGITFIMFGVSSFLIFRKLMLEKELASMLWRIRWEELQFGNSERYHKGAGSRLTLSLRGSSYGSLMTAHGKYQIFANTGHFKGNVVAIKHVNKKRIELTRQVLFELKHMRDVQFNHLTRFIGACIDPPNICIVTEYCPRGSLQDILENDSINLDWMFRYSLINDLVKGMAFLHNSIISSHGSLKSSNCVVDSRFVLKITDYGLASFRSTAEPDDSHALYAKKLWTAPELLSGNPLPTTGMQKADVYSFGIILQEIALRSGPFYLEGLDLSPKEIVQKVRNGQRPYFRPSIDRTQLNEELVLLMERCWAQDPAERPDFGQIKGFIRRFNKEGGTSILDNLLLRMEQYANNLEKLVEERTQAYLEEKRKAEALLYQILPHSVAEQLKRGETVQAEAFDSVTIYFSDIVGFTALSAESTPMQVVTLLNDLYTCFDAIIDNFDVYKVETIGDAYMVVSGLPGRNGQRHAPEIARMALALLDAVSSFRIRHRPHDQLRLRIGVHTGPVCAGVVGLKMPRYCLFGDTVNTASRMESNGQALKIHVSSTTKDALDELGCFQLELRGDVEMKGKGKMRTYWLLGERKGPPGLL
Atrial natriuretic peptide receptor 1 (Homo sapiens), sequence (P16066 whole entry, looked up): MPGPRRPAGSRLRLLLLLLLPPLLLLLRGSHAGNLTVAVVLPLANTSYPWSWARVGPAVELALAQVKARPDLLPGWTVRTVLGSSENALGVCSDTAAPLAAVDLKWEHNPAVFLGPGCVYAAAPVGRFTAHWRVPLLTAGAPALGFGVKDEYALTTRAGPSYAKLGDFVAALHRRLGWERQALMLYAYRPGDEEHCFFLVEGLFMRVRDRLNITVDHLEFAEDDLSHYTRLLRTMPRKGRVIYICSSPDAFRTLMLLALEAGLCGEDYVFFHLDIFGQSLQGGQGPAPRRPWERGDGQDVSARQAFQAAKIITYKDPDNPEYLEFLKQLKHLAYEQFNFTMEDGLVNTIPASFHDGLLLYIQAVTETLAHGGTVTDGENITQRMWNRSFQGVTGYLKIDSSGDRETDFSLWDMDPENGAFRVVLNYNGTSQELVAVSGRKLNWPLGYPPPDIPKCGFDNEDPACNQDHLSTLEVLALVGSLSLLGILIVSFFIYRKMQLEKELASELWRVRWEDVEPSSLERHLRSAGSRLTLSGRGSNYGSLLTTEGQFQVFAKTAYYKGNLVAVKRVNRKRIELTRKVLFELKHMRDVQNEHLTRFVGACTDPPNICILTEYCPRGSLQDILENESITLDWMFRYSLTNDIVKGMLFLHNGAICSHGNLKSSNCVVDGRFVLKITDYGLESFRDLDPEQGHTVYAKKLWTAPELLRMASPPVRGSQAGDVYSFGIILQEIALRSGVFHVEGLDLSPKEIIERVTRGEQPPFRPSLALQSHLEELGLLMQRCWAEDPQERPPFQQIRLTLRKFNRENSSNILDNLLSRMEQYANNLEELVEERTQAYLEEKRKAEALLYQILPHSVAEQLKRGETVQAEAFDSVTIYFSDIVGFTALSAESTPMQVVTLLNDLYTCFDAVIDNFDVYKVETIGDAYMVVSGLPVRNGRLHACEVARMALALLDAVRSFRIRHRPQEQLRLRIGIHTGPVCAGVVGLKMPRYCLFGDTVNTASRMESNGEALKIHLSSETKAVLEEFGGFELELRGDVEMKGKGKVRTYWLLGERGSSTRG
Parathyroid hormone/parathyroid hormone-related peptide receptor (Homo sapiens), sequence (Q03431 whole entry, looked up): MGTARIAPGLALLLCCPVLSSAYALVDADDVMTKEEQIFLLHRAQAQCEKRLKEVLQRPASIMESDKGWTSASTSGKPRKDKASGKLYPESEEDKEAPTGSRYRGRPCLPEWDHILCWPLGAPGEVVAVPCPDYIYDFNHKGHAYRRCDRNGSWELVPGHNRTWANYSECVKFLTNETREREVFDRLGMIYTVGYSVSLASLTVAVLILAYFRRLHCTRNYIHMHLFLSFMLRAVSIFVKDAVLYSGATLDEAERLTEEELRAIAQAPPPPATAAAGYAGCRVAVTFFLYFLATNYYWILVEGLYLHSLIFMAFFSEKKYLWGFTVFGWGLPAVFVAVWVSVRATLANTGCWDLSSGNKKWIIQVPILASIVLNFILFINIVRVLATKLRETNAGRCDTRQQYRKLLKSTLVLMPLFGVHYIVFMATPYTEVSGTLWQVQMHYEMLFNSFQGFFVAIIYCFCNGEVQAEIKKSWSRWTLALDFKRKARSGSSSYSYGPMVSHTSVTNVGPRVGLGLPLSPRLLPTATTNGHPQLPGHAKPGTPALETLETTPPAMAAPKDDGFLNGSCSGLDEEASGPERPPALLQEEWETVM

**Q.** What does the source list for CC(O)(C(=O)O)C1CCC2(C)C1CCC1(C)C2CCC2C3(C)CCC(O)C(C)(COC4OC(CO)C(O)C(O)C4O)C3CCC21C (centres undefined)?
**A.** Potency [1]: inactive; Potency [2]: inactive; Potency [3]: inactive

**Q.** For C=C(C)[C@@H]1CC=C(COC(=O)NC(=O)c2ncn3c(=O)n(C)nnc23)CC1, which Potency [1] is on record?
**A.** inactive

**Q.** For O=C(Nc1cccc2cccnc12)c1ccc(N2C(=O)[C@@H]3C4C=CC(C4)[C@@H]3C2=O)cc1, which Potency [1] is on record?
**A.** inactive

**Q.** With CC(C)C[C@H](C(=O)O)c1cc(-c2ccc(C(F)(F)F)cc2)cc(-c2ccc(C(F)(F)F)cc2)c1 as the molecule, how does the Potency [2] read?
**A.** 17.5 µM (active)

**Q.** What about the Potency [3] of the same molecule?
**A.** 9.87 µM (active)

**Q.** And the Potency [4]?
**A.** 15.6 µM (active)

**Q.** For O=C(O)c1ccc(N2C(=O)/C(=C/c3ccc(-c4ccc([N+](=O)[O-])cc4)o3)C=C2c2ccccc2)cc1, which Potency [3] is on record?
**A.** 12.4 µM (active)

**Q.** With CCCCCCCCC(=O)N[C@H](CN1CCCC1)[C@H](O)c1ccc2c(c1)OCCO2 as the molecule, how does the Potency [1] read?
**A.** 16.4 µM (active)

**Q.** Which outcome [5] does the source give for CN[C@H]1CC[C@@H](c2ccc(Cl)c(Cl)c2)c2ccccc21 here?
**A.** inactive

**Q.** What about the Potency [6] of the same molecule?
**A.** 14.7 µM (active)

**Q.** And the outcome [7]?
**A.** inactive

**Q.** And the outcome [8]?
**A.** inactive

**Q.** What about the outcome [9] of the same molecule?
**A.** inactive

**Q.** And the outcome [10]?
**A.** inactive

**Q.** And the Potency [11]?
**A.** 23.7 µM (active)

**Q.** What about the Potency [12] of the same molecule?
**A.** 23.7 µM (active)

**Q.** What about the Potency [13] of the same molecule?
**A.** 10.9 µM (active)

**Q.** What about the Potency [14] of the same molecule?
**A.** 21.9 µM (active)

**Q.** What about the Potency [15] of the same molecule?
**A.** 23.7 µM (active)

**Q.** What about the Potency [16] of the same molecule?
**A.** 15.5 µM (active)

**Q.** Which Potency [2] does the source give for CCCCCCCOc1cc2c(cc1/C(C)=C/c1ccc(C(=O)O)cc1)C(C)(C)CCS2(=O)=O here?
**A.** 55.5 µM (active)

**Q.** What about the Potency [3] of the same molecule?
**A.** 8.79 µM (active)

**Q.** And the Potency [4]?
**A.** 8.79 µM (active)

**Q.** For CC1(C)CCCC2(C)C1C(=O)C=C(C(=O)O)C2(O)C(=O)O (centres undefined), which Potency [1] is on record?
**A.** inactive

**Q.** Which results are given for CC#C[C@@H](CC(=O)O)c1ccc(OCc2cccc(-c3ccc(C(F)(F)F)cc3)c2)cc1?
**A.** Potency [1]: inactive; Potency [2]: 24.1 µM (active); Potency [3]: 12.4 µM (active); Potency [4]: 13.9 µM (active)

**Q.** With O=C(Nc1ccc(-c2ccc(Cl)c(Cl)c2)cc1)C1=C(O)c2ccccc2S(=O)(=O)N1 as the molecule, how does the Potency [1] read?
**A.** inactive

**Q.** What about the Potency [2] of the same molecule?
**A.** inactive

**Q.** What about the Potency [3] of the same molecule?
**A.** 49.4 µM (active)

**Q.** And the Potency [4]?
**A.** 44.1 µM (active)

**Q.** For Cc1cc(C)c2c(c1)C(N(Cc1cc(C(F)(F)F)cc(C(F)(F)F)c1)c1nnn(C)n1)CCCN2CC1CCC(C(=O)O)CC1 (centres undefined), which Potency [3] is on record?
**A.** 22.1 µM (active)

**Q.** What about the Potency [4] of the same molecule?
**A.** 22.1 µM (active)

**Q.** With Cc1cc(NC(=O)NCCN2CCC(O)(Cc3ccccc3)CC2)c2ccccc2n1 as the molecule, how does the Potency [1] read?
**A.** inactive

**Q.** With O=P(O)(O)C(O)(Cc1cnc2ccccn12)P(=O)(O)O as the molecule, how does the Potency [1] read?
**A.** inactive

**Q.** For C[C@@H]1CC[C@]2(C(=O)O)CC[C@]3(C)C(=CCC4[C@@]5(C)CC[C@H](O)[C@](C)(C(=O)O)C5CC[C@]43C)C2[C@]1(C)O (some centres undefined), which Potency [1] is on record?
**A.** inactive

**Q.** Which Potency [1] does the source give for CCC(CC)(NC(=O)C(C)C)C(=O)N[C@@H](CCCN=C(N)N)C(=O)NC1(C(=O)NC(c2ccc(F)cc2)c2ccc(F)cc2)CCCC1 here?
**A.** inactive

**Q.** And the Potency [2]?
**A.** inactive

**Q.** And the outcome [17]?
**A.** inactive

**Q.** For COc1cc(N2CCOCC2)ccc1NC(=O)c1csc(-c2cccnc2)n1, which Potency [1] is on record?
**A.** 11.6 µM (active)

**Q.** With O=S(=O)(Nc1cc(Cl)c(Oc2cnc3ccccc3c2)c(Cl)c1)c1ccc(Cl)cc1Cl as the molecule, how does the Potency [3] read?
**A.** 13.9 µM (active)

**Q.** Which Potency [11] does the source give for Oc1cccc(-c2c3nc(c(-c4cccc(O)c4)c4ccc([nH]4)c(-c4cccc(O)c4)c4nc(c(-c5cccc(O)c5)c5ccc2[nH]5)CC4)C=C3)c1 here?
**A.** 21.1 µM (active)

**Q.** And the Potency [18]?
**A.** 26.6 µM (active)

**Q.** What about the Potency [2] of the same molecule?
**A.** inactive

**Q.** With COc1cccc(-c2cc(F)ccc2C2Cc3nc(N)nc(C)c3C(=O)N2)n1 (centres undefined) as the molecule, how does the Potency [1] read?
**A.** 0.0259 µM (active)

**Q.** Which Potency [1] does the source give for C=C(C)[C@@H]1CC[C@]2(C(=O)O)CC[C@]3(C(=O)O)[C@H](CCC4[C@@]5(C)CCC(=O)C(C)(C)C5CC[C@]43C)C12 (some centres undefined) here?
**A.** inactive
